# Article PMC4081100, “A DNA-binding-site landscape and regulatory network analysis for NAC transcription factors in Arabidopsis thaliana”
# How the values were obtained:
# Experiment in all cases: universal protein binding microarray (PBM); transcription factors of Arabidopsis thaliana; high values mean tight binding
# [1] = target: T1, GST-ANAC092(1-176) (Arabidopsis thaliana, UniProt Q9FKA0 1-176); conditions: protein: recombinant; tags: GST; chain copies: 2; dsDNA, one strand shown
# T1 sequence: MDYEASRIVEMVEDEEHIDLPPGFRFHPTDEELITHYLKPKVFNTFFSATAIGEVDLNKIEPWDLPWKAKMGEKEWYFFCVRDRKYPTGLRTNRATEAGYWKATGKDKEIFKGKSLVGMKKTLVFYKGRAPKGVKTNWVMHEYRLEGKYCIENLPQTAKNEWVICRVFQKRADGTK
# Summary of the method: (§1)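 Binding is expressed as the normalised enrichment score (E-score). Proteins carrying a GST tag, whether NAC-domain, full-length or DNA-binding-domain forms, were induced in cells, and zinc acetate was added for zinc-finger proteins. After purification on glutathione–Sepharose 4B and quantification by A280 or anti-GST western blot, each was applied in duplicate at 200 to 500 nM final to custom all-10-mer Agilent 4 × 180K arrays made double-stranded by primer extension. Gapped and ungapped 8-mers were scored.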
# [2] = target: GST-WRKY1(266-371) (Arabidopsis thaliana, UniProt Q9SI37 266-371); conditions: protein: recombinant; tags: GST; dsDNA, one strand shown
# Chain of GST-WRKY1(266-371) (Q9SI37 266-371): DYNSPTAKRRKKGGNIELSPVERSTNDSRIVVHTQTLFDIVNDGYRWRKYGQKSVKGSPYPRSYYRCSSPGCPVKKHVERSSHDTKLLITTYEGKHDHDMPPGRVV
# Summary of the method: as §1
# [3] = target: T2, GST-ATAF1 NAC domain (Arabidopsis thaliana, UniProt Q39013 7-158); conditions: protein: recombinant; tags: GST; chain copies: 2; dsDNA, one strand shown
# T2 sequence: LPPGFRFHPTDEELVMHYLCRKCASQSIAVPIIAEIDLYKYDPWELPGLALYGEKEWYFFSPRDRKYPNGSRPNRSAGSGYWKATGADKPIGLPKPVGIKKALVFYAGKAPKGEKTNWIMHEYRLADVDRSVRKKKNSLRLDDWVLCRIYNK
# Summary of the method: as §1
# [4] = target: T3, GST-ANAC092(1-285) full length (Arabidopsis thaliana, UniProt Q9FKA0 1-285); conditions: protein: recombinant; tags: GST; chain copies: 2; dsDNA, one strand shown
# T3 sequence: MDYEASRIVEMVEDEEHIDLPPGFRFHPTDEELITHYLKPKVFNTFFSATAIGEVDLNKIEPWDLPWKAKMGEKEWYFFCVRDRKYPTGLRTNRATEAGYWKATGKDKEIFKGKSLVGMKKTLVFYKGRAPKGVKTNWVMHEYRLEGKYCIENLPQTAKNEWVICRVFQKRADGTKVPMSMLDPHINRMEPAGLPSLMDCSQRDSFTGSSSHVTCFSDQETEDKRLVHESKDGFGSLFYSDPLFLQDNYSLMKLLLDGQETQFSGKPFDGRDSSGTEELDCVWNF
# Summary of the method: as §1
# [5] = target: T4, GST-NST2(1-184) (Arabidopsis thaliana, UniProt Q9M274 1-184); conditions: protein: recombinant; tags: GST; chain copies: 2; dsDNA, one strand shown
# T4 sequence: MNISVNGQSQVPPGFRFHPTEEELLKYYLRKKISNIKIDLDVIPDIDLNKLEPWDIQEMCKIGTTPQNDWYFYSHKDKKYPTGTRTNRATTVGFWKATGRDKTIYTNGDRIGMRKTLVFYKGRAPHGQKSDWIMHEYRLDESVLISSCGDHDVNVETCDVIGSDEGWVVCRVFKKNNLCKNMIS
# Summary of the method: as §1
# [6] = target: GST-NTL6(1-168) (Arabidopsis thaliana, UniProt Q9SCK6 1-168); conditions: protein: recombinant; tags: GST; chain copies: 2; dsDNA, one strand shown
# Chain of GST-NTL6(1-168) (Q9SCK6 1-168): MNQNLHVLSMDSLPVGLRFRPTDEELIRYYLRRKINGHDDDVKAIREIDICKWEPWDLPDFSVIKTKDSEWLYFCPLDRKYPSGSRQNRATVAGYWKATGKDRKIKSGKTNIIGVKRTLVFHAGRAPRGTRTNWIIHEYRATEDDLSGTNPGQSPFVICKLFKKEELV
# Summary of the method: as §1
# [7] = target: T5, GST-ANAC019 NAC domain (Arabidopsis thaliana, UniProt Q9C932 14-162); conditions: protein: recombinant; tags: GST; chain copies: 2; dsDNA, one strand shown
# T5 sequence: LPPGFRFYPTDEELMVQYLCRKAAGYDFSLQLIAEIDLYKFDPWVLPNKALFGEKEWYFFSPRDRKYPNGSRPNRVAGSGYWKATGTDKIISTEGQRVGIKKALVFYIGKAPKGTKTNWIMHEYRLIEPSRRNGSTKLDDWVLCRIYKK
# Summary of the method: as §1
# [8] = target: T6, GST-ANAC055(1-171) (Arabidopsis thaliana, UniProt Q9LDY8 1-171); conditions: protein: recombinant; tags: GST; chain copies: 2; dsDNA, one strand shown
# T6 sequence: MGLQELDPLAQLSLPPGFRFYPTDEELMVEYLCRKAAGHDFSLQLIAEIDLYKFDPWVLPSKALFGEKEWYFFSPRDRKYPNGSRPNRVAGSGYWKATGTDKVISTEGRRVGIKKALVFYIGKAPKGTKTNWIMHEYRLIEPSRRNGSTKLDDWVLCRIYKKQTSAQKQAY
# Summary of the method: as §1
# [9] = target: T7, GST-NAP(1-166) (Arabidopsis thaliana, UniProt O49255 1-166); conditions: protein: recombinant; tags: GST; chain copies: 2; dsDNA, one strand shown
# T7 sequence: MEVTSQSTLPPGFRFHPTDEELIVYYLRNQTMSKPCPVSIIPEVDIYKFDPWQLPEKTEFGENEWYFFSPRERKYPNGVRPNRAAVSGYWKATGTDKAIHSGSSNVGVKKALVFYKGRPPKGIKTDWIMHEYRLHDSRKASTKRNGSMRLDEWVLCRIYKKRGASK
# Summary of the method: as §1
# [10] = target: T8, GST-NTL8 NAC domain (Arabidopsis thaliana, UniProt Q9XIN7 14-156); conditions: protein: recombinant; tags: GST; chain copies: 2; dsDNA, one strand shown
# T8 sequence: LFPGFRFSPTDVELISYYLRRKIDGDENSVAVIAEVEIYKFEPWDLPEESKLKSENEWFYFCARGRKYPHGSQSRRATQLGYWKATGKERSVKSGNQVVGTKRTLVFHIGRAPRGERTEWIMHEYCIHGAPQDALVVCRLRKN
# Summary of the method: as §1
sequence,measurement,setting,value
GTTGACCA,binding signal,[1],0.131 E-score
same,binding signal,[2],0.492 E-score
GGTCAAAC,binding signal,[1],0.0595 E-score
same,binding signal,[3],0.0641 E-score
same,binding signal,[4],0.0869 E-score
same,binding signal,[5],0.0597 E-score
same,binding signal,[2],0.494 E-score
GGCTTGAC,binding signal,[1],0.0969 E-score
same,binding signal,[2],0.452 E-score
GGTTTGAC,binding signal,[6],0.131 E-score
same,binding signal,[7],0.0692 E-score
same,binding signal,[8],0.162 E-score
same,binding signal,[3],0.171 E-score
same,binding signal,[4],0.116 E-score
same,binding signal,[9],0.0603 E-score
same,binding signal,[5],0.177 E-score
same,binding signal,[2],0.483 E-score
AAGTCAGC,binding signal,[6],0.14 E-score
same,binding signal,[2],0.459 E-score
AGTTGACC,binding signal,[6],0.0645 E-score
same,binding signal,[2],0.49 E-score
TGACCAAA,binding signal,[1],0.0758 E-score
same,binding signal,[4],0.126 E-score
same,binding signal,[2],0.457 E-score
AGTCGGTC,binding signal,[2],0.403 E-score
AGTCAAGA,binding signal,[6],0.0587 E-score
same,binding signal,[2],0.471 E-score
CATTGACC,binding signal,[2],0.491 E-score
GCGTGGAC,binding signal,[1],0.0916 E-score
same,binding signal,[7],0.0892 E-score
same,binding signal,[4],0.19 E-score
same,binding signal,[2],0.404 E-score
GGCTGACC,binding signal,[2],0.431 E-score
CTGACTTA,binding signal,[6],0.195 E-score
same,binding signal,[2],0.42 E-score
CGTCAACC,binding signal,[1],0.0573 E-score
same,binding signal,[4],0.0571 E-score
same,binding signal,[2],0.435 E-score
CCAGTCAA,binding signal,[1],0.0755 E-score
same,binding signal,[7],0.0525 E-score
same,binding signal,[2],0.474 E-score
ACTCTGAC,binding signal,[2],0.437 E-score
CTCTTGAC,binding signal,[1],0.059 E-score
same,binding signal,[7],0.0833 E-score
same,binding signal,[3],0.0783 E-score
same,binding signal,[9],0.0978 E-score
same,binding signal,[2],0.449 E-score
CTGACCGC,binding signal,[1],0.0725 E-score
same,binding signal,[2],0.425 E-score
GGGAAACC,binding signal,[1],0.144 E-score
same,binding signal,[10],0.443 E-score
TGAGTCAA,binding signal,[4],0.0797 E-score
same,binding signal,[2],0.48 E-score
CCTTTCCC,binding signal,[1],0.088 E-score
same,binding signal,[6],0.11 E-score
same,binding signal,[7],0.0681 E-score
same,binding signal,[10],0.421 E-score
ACATTGAC,binding signal,[9],0.0505 E-score
same,binding signal,[2],0.465 E-score
GGTCTTCA,binding signal,[9],0.0664 E-score
same,binding signal,[2],0.431 E-score
AGGGTAAC,binding signal,[1],0.059 E-score
same,binding signal,[6],0.0788 E-score
same,binding signal,[4],0.0751 E-score
same,binding signal,[10],0.416 E-score
CCTCTGAC,binding signal,[10],0.12 E-score
same,binding signal,[2],0.408 E-score
AGGTTTCC,binding signal,[6],0.052 E-score
same,binding signal,[7],0.0846 E-score
same,binding signal,[5],0.0833 E-score
same,binding signal,[10],0.457 E-score
ATTGACCG,binding signal,[4],0.0505 E-score
same,binding signal,[2],0.487 E-score
GAGGGAAA,binding signal,[1],0.11 E-score
same,binding signal,[6],0.11 E-score
same,binding signal,[7],0.154 E-score
same,binding signal,[9],0.0766 E-score
same,binding signal,[10],0.472 E-score
GGTCAACA,binding signal,[5],0.0705 E-score
same,binding signal,[2],0.493 E-score
CGGTCAAA,binding signal,[5],0.0603 E-score
same,binding signal,[10],0.0552 E-score
same,binding signal,[2],0.49 E-score
CGAGGTCA,binding signal,[10],0.0549 E-score
same,binding signal,[2],0.425 E-score
GACCGTCA,binding signal,[9],0.0503 E-score
same,binding signal,[2],0.407 E-score
GGGTTGAC,binding signal,[9],0.0845 E-score
same,binding signal,[2],0.477 E-score
ACGGTCAA,binding signal,[4],0.0716 E-score
same,binding signal,[2],0.49 E-score
CGGGGTCA,binding signal,[10],0.107 E-score
same,binding signal,[2],0.412 E-score
AGGTCAAC,binding signal,[3],0.051 E-score
same,binding signal,[10],0.0726 E-score
same,binding signal,[2],0.492 E-score
ATGGGTCA,binding signal,[9],0.0537 E-score
same,binding signal,[2],0.422 E-score
ACGGTCAG,binding signal,[10],0.0654 E-score
same,binding signal,[2],0.432 E-score
GTCGTTGA,binding signal,[4],0.0529 E-score
same,binding signal,[5],0.0569 E-score
same,binding signal,[2],0.43 E-score
CTGGGTCA,binding signal,[4],0.0748 E-score
same,binding signal,[2],0.439 E-score
ACGACCAA,binding signal,[9],0.103 E-score
same,binding signal,[2],0.416 E-score
ATTCCCCC,binding signal,[6],0.146 E-score
same,binding signal,[10],0.402 E-score
AGGTTACC,binding signal,[1],0.0662 E-score
same,binding signal,[7],0.0729 E-score
same,binding signal,[4],0.182 E-score
same,binding signal,[10],0.437 E-score
TACGGTCA,binding signal,[9],0.0976 E-score
same,binding signal,[2],0.442 E-score
AAGTCGTC,binding signal,[9],0.156 E-score
same,binding signal,[2],0.419 E-score
AGGTAACC,binding signal,[1],0.148 E-score
same,binding signal,[6],0.105 E-score
same,binding signal,[4],0.137 E-score
same,binding signal,[10],0.442 E-score
